Compound activity deposited in PubChem by Buhrlage Lab, Dana-Farber Cancer Institute and Novartis Institutes for BioMedical Research (Cambridge, Mass).
Only some compounds are listed: those with a hit (about 9.6% of all), similar ones and a draw of the others.
USP17 inh: inhibitors of human USP17 deubiquitinase. A8MUK1. inhibition, % at 50 µM. purified USP17, Ub-rhodamine cleavage fluorescence, 3 h. 47,000 compounds, 6.5% hits
USP30 inh: inhibitors of human USP30 deubiquitinase | AID 1645860 | inhibition, % at 25 µM | 47,000 compounds, 5.3% hits | purified USP30, Ub-rhodamine cleavage fluorescence | Q70CQ3
Target sequence (Q70CQ3 whole entry, looked up): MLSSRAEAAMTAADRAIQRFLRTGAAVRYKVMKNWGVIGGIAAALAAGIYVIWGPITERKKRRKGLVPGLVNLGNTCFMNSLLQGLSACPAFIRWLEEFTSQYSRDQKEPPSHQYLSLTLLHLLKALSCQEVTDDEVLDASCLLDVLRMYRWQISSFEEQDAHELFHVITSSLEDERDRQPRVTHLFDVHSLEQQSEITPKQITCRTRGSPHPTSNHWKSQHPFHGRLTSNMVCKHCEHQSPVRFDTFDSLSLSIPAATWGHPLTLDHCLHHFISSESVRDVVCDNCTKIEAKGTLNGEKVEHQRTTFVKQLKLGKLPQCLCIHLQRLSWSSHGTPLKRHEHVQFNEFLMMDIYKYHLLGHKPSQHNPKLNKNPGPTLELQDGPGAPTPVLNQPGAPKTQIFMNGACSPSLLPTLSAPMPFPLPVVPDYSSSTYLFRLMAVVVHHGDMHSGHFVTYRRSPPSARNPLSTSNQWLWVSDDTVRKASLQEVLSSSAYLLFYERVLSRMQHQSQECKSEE
Hits are given with their value; . = inactive; / = no result given. No stated cut-off is given here; in the data, active means inhibition above about 30%; inactive means the rest.

SMILES | USP17 inh | USP30 inh
CCOc1ncccc1C(=O)N1CCCC(c2ccnc(=O)[nH]2)C1 (stereo not drawn) | . | .
COc1ccc(C2C3=C(CC(c4ccco4)CC3=O)Nc3ccccc3N2C(C)=O)cc1 (stereo not drawn) | 38 | .
O=C(COC(=O)c1ccccc1OCc1ccccc1)Nc1cccc2ccccc12 | . | 49
CC(=O)c1cccc(NC(=O)c2sc3nc(-c4cccc([N+](=O)[O-])c4)cn3c2C)c1 | . | .
COc1ccccc1CCNC(=O)c1cccc(N2C(=O)CCS2(=O)=O)c1 | . | .
COCc1[nH]n2c(=O)cc(Cc3ccccc3)nc2c1-c1ccccc1 | . | .
COc1nc2c(c(-c3ccco3)c1C#N)Cc1cc(NC(C)=O)ccc1-2 | 39 | .
O=C(NCc1cccc(Br)c1)c1ccc(-c2cccnc2)nc1 | . | .
CC(C)c1ccc(NC(=O)COc2nncc3ccccc23)cc1 | . | 33
CCOc1ccc(NC(=O)CSc2cc(=O)n(C)c3cc(Cl)ccc23)cc1 | 46.5 | .
Nc1cc(C2CCN(C(=O)CCCc3ccccc3)CC2)no1 | . | /
COc1cc(NC(=O)C2Cc3ccccc3CN2C(=O)c2ccco2)cc(OC)c1OC (stereo not drawn) | . | .
Cc1ccc(Cn2c(=O)c3ccccc3n3c(CCC(=O)N4CCOCC4)nnc23)cc1 | . | .
Cc1cc(-c2nnc(C3CCC3)o2)c(C)n1CC(=O)NCc1cccc(F)c1 | . | .
COc1ccc(S(=O)(=O)c2c(C(=O)N3CCC(C)CC3)cnc3ccc(F)cc23)cc1 | . | .
CN(Cc1ccccc1)C(=O)Cn1c(=O)n(-c2ccccc2)c2ncccc21 | . | .
O=C(Nc1ccc(N2CCN(Cc3ccc(F)cc3)C2=O)nc1)c1ccc2c(c1)OCO2 | . | .
O=C(COC(=O)[C@@H]1CCCN1S(=O)(=O)c1ccc(Cl)cc1)Nc1ccccc1 | . | .
O=C(NCCCO)c1cc(-c2ccn(C3CCCC3)n2)n2ccccc12 | . | .
CCN(CC)c1ccc(C2N(C(=O)c3ccccc3)CCN2C(=O)c2ccc(C)cc2)cc1 (stereo not drawn) | . | .
Cc1cccc(C)c1NC(=O)Cn1c(=O)c2cccnc2n(-c2ccccc2)c1=O | . | .
N#Cc1ccccc1OCc1csc(-c2ccccc2)n1 | . | .
O=C(NCc1ccccn1)c1nc(-c2ccc3cc[nH]c3c2)no1 | . | .
COc1cc(C2=NO[C@]3(C(=O)Nc4ccccc43)[C@H]2C(=O)c2ccc(C)cc2)ccc1OCC#N | 43 | .
Cc1nnc2ccc(-c3ccc(NS(=O)(=O)c4ccccc4F)cc3)nn12 | 43 | .
SMILES | USP17 inh | USP30 inh
Cc1ccccc1OCCCn1c(C2CC(=O)N(Cc3ccccc3)C2)nc2ccccc21 (stereo not drawn) | . | 49
Cc1ccc(-n2nc(C(=O)NCc3ccccc3)c3ncn(C)c(=O)c32)cc1 | . | .
NC(=O)CN1CN(c2cccc(F)c2)c2ncccc2S1(=O)=O | . | .
O=C(Nc1nc2ccccc2s1)c1cc2ccc3cccnc3c2[nH]1 | 58 | /
O=S(=O)(NCC(O)c1ccccc1)c1ccc(-c2ccccn2)s1 (stereo not drawn) | . | .
COc1cccc(-n2cc(C(=O)Nc3ccccc3C#N)c3ccccc3c2=O)c1 | . | .
CCOC(=O)C1CCCN(c2c(S(=O)(=O)c3ccc(CC)cc3)cnc3ccc(OC)cc23)C1 (stereo not drawn) | . | .
O=C(Nc1ccccc1)N1CCCCCC1C1CCN(Cc2nnnn2C2CC2)CC1 (stereo not drawn) | . | .
CC1=C(C(=O)N2CCCCC2)C(c2ccc(F)cc2)n2c(nc3ccccc32)N1 (stereo not drawn) | . | .
O=C1CC(c2nc3ccccc3n2Cc2ccccc2)CN1Cc1ccccc1 (stereo not drawn) | . | .
Cc1cccc(C(=O)NCc2noc(-c3ccccc3)n2)c1 | . | .
Cc1nc2ccc(NC(=O)c3cccc(C(F)(F)F)c3)cc2nc1C | . | .
CCCCNC(=O)C1CCN(c2ccc(N3CCCCC3)nn2)CC1 | . | .
O=C1CC(NS(=O)(=O)c2ccc(Cl)cc2)CN1c1cccc(F)c1 (stereo not drawn) | . | .
C=C1CCC[C@]2(C)C[C@H]3OC(=O)C(CNCCc4ccc(OC)c(OC)c4)[C@H]3CC12 (stereo partly drawn) | . | 46
COCCN1C(=O)C[C@@H]2[C@H]1CCN2C(=O)c1ccc2ccccc2n1 | . | .
COc1ccc(CNC(=O)CC(c2cccc(F)c2)n2cccc2)cc1 (stereo not drawn) | . | 35
NS(=O)(=O)c1cc(C(=O)OCC(=O)NC2CCCc3ccccc32)ccc1Cl (stereo not drawn) | 55 | 32
CCc1nnc(NC(=O)CN(Cc2ccccc2)S(=O)(=O)c2ccc(Cl)cc2)s1 | 63 | 55
CCn1c(=Nc2ccc(Cl)cc2)ccc2ccccc21 | . | .
COCCN1CCS(=O)(=O)c2c(Cl)c(F)nc(Oc3ccccc3F)c21 | 49 | .
O=C(Nc1cc(-c2cccnc2)no1)c1ccc(F)c(F)c1 | 64.5 | .
Cc1ccc(C(=O)CN2C(=O)COc3cc(C(=O)N(C)C[C@H](O)c4cccc(O)c4)ccc32)c(C)c1 | . | .
COc1ccc(NC(=O)c2sc3nc(-c4cccc([N+](=O)[O-])c4)cn3c2C)cc1OC | 44 | .
O=C(Cc1cccc(F)c1)NCc1ccnc(C2CCCOC2)n1 (stereo not drawn) | . | .
SMILES | USP17 inh | USP30 inh
Cc1ncc(-c2cncc(CC3CCCN(C(=O)c4n[nH]c5ccccc45)C3)n2)n1C (stereo not drawn) | . | .
Cc1nonc1CC(=O)N1CCCC(Cc2nccnc2N)C1 (stereo not drawn) | . | .
COc1ccc(C2CC(=O)Nc3c2ccc2ccccc32)cc1OC (stereo not drawn) | . | .
O=C1C2=C(C(c3ccccc3)=NCCN2)C(c2cccc(F)c2)N1c1ccccc1 (stereo not drawn) | . | 32
c1coc(-c2cc3nc(NCCCn4ccnc4)ccn3n2)c1 | 46 | .
Cc1c(Cl)cccc1NS(=O)(=O)c1ccc2[nH]cc(C(=O)N3CCCCCC3)c(=O)c2c1 | . | .
CCOc1ccc(NC(=O)c2ccc(-n3nc(C)cc3C)nc2)cc1 | . | .
CC(C)c1ccc(NC(=O)Cn2c(CNC(=O)c3ccccc3)nc3ccccc32)cc1 | . | .
COc1ccc(CCNC(=O)C2CCCN(S(=O)(=O)N3CCCCC3)C2)c(OC)c1 (stereo not drawn) | . | .
Cc1ccc(Sc2ccc(C#N)cc2NC(=O)c2ccccc2C)cc1 | . | 41
O=C(CCc1nnc2n(CCc3ccccc3)c(=O)c3ccccc3n12)N1CCN(C(=O)c2ccco2)CC1 | . | .
CC(C)(C)c1cnc(CN2CCOC(Cn3cncn3)C2)o1 (stereo not drawn) | . | .
Clc1ccccc1Cn1ncc2c(NCc3cccnc3)ncnc21 | . | .
CC(OC(=O)c1c2c(nc3ccccc13)CCCCC2)C(=O)Nc1ccc2ccccc2c1 (stereo not drawn) | 63 | .
Cc1ccc(-c2ncc(NC(=O)COc3ccc(F)cc3)cn2)cc1 | . | .
O=C(COC(=O)C1CCCN1S(=O)(=O)c1ccc(Cl)cc1)Nc1ccc2c(c1)OCO2 (stereo not drawn) | . | 33
CC(=O)N1CCCCCC1C1CCN(c2cc(C)nc3ncnn23)CC1 (stereo not drawn) | . | .
Cn1c(=O)n(C2CCN(Cc3ccsc3)CC2)c2ncncc21 | . | .
CNC(=O)N1CCc2cc(C(=O)NCC3CC3)c(NCC3CC3)nc2CC1 | . | .
O=C(C1CCC1)N1CCC(c2nc3c(nnn3Cc3c(Cl)cccc3Cl)c(=O)[nH]2)CC1 | . | 36
Cc1ccc(NC(=O)CSc2ncc(-c3ccccc3)[nH]2)c(C)c1 | . | .
